Key:
[1] = molecular target: T1, Serine/threonine-protein kinase TBK1 (Homo sapiens) (UniProt Q9UHD2); settings: at 10 µM
T1 sequence (whole entry): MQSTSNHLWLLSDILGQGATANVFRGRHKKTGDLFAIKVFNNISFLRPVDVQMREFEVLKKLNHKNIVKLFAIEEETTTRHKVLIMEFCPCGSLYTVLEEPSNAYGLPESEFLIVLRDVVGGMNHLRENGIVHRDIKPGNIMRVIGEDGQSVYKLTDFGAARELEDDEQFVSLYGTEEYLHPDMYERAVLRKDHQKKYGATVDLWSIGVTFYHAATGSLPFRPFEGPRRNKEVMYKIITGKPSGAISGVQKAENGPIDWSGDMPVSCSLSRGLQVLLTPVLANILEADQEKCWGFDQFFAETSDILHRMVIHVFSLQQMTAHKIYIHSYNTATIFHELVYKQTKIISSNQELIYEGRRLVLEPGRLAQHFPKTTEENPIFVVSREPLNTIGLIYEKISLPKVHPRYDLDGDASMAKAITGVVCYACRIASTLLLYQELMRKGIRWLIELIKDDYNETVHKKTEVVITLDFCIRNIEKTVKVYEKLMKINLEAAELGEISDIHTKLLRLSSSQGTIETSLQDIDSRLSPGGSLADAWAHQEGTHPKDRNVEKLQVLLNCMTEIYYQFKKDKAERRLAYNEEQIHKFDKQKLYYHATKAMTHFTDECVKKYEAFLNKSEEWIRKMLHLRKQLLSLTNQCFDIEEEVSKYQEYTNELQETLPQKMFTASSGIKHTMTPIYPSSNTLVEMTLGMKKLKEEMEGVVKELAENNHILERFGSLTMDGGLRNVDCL

[2] = molecular target: T2, TGF-beta receptor type-1 (Homo sapiens) (UniProt P36897); settings: at 1 µM
T2 sequence (whole entry): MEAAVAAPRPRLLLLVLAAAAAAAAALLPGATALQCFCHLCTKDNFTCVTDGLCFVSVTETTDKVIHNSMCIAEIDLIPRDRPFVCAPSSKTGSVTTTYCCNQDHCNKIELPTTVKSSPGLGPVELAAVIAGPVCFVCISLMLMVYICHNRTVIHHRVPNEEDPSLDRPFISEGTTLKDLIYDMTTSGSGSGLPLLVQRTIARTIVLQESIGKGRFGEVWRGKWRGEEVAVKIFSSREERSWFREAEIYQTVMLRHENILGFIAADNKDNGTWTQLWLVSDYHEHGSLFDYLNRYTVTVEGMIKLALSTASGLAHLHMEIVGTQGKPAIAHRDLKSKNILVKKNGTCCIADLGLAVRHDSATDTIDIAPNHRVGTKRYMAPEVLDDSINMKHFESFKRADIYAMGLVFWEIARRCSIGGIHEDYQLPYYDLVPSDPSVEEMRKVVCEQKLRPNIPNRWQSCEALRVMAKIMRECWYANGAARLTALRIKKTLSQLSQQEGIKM

[3] = molecular target: T2, TGF-beta receptor type-1 (Homo sapiens); settings: at 10 µM
[4] = molecular target: Insulin-like growth factor 1 receptor (Homo sapiens) (UniProt P08069); settings: at 1 µM
Insulin-like growth factor 1 receptor (Homo sapiens), sequence (P08069 31-736 limits assumed): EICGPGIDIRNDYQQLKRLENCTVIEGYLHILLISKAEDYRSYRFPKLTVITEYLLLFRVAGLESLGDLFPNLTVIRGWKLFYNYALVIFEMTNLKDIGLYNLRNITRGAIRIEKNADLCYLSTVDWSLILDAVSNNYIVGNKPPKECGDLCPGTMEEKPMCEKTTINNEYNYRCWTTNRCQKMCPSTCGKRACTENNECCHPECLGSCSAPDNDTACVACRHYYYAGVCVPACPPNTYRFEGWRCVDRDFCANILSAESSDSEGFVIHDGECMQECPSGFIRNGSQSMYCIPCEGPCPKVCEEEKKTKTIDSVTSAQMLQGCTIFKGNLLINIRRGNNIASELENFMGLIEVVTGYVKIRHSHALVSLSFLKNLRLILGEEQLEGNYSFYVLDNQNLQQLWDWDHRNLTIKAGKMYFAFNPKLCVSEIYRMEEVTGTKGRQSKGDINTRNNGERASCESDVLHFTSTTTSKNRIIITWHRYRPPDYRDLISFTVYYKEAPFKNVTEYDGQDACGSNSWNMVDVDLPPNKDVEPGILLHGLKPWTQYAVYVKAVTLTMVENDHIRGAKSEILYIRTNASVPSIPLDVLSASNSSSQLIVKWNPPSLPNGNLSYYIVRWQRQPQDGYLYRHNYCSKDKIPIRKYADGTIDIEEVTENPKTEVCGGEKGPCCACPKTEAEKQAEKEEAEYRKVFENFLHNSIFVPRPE
Insulin-like growth factor 1 receptor (Homo sapiens), sequence (P08069 741-1367 limits assumed): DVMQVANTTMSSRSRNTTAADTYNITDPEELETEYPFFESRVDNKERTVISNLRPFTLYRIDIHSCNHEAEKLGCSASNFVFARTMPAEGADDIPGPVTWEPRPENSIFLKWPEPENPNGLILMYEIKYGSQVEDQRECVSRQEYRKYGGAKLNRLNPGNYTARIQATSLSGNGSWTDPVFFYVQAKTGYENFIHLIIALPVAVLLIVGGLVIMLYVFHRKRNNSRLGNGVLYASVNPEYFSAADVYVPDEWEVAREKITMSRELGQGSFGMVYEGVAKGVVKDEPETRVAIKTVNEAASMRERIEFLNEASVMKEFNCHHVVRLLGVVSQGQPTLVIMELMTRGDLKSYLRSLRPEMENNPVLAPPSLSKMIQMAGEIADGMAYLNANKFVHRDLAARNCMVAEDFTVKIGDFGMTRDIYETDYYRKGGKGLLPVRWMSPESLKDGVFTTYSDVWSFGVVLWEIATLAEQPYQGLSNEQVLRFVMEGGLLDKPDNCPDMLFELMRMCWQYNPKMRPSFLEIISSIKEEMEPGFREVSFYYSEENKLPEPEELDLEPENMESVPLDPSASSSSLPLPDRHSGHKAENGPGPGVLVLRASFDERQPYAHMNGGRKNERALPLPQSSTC

[5] = molecular target: Insulin-like growth factor 1 receptor (Homo sapiens) (UniProt P08069); settings: at 10 µM
[6] = molecular target: T3, Inhibitor of nuclear factor kappa-B kinase subunit alpha (Homo sapiens) (UniProt O15111); settings: at 1 µM
T3 sequence (whole entry): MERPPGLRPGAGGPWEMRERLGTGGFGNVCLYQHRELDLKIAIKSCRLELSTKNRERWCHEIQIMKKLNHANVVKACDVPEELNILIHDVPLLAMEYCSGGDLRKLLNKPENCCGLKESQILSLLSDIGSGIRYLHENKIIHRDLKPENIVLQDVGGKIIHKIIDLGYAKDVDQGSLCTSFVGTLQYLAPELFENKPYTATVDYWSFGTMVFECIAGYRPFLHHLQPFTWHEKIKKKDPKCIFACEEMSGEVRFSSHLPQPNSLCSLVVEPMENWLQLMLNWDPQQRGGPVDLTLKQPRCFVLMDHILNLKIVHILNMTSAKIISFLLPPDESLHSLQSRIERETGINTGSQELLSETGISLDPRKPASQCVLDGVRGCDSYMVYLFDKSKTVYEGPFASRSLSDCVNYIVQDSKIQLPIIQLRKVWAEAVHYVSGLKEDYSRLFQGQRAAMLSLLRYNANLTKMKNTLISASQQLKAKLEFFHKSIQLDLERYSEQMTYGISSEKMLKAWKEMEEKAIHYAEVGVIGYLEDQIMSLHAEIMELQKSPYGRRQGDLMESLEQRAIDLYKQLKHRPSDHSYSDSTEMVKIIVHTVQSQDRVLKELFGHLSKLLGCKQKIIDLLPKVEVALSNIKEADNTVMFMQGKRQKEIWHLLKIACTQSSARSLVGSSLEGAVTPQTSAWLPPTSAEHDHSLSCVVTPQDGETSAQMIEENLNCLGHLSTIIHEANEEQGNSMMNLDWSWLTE

[7] = molecular target: T3, Inhibitor of nuclear factor kappa-B kinase subunit alpha (Homo sapiens); settings: at 10 µM
[8] = molecular target: T4, Inhibitor of nuclear factor kappa-B kinase subunit beta (Homo sapiens) (UniProt O14920); settings: at 1 µM
T4 sequence (whole entry): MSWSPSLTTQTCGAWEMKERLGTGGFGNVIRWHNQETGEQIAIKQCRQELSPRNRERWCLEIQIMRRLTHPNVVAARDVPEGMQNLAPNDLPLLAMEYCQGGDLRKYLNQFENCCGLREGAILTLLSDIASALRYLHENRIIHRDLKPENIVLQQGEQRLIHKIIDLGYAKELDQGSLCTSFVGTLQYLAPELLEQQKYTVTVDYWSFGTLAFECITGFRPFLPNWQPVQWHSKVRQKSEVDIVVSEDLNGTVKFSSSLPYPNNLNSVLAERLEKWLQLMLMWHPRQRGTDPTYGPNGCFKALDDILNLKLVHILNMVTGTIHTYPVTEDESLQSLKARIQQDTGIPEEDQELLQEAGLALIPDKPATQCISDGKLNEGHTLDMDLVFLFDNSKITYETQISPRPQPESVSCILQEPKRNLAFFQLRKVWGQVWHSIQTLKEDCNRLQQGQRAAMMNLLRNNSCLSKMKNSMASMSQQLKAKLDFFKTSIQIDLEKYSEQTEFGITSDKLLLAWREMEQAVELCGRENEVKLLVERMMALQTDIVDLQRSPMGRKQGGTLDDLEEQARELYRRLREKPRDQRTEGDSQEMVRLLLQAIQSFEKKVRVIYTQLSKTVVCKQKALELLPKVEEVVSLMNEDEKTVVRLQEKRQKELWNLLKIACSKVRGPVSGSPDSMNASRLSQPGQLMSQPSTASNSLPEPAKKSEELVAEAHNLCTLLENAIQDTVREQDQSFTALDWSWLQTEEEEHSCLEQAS

[9] = molecular target: T4, Inhibitor of nuclear factor kappa-B kinase subunit beta (Homo sapiens); settings: at 10 µM

## CCCCc1c(-c2ccc(OC)cc2)[nH]c2nccnc12
[1]
  residual activity: 59%
[2]
  residual activity: 84%
[3]
  residual activity: 73%
[4]
  residual activity: 61%
[5]
  residual activity: 51%
[6]
  residual activity: 87%
[7]
  residual activity: 87%
[8]
  residual activity: 109%
[9]
  residual activity: 101%

From ChEMBL document CHEMBL2218924, “A broad activity screen in support of a chemogenomic map for kinase signalling research and drug discovery” (Biochem J, 2013)
